According to PubChem BioAssay AID1224921 (Broad Institute, 2016):
Hit rate of the full screen: of about 1,400 compounds, about 350 (25%) were called active. Inconclusive results (about 2%) are left out. How the calls were made is not given here. Not all results are given here. Results with a measured potency or affinity are listed apart.

assay: C. difficile growth inhibition, confirmation, 4-point retest (AID 1224921); details: Clostridioides difficile clinical isolate growth, OD600, 24 h, hits give low values; at 30 µM unless noted;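 further: plate controls were DMSO wells for no effect and levofloxacin 16 µg/mL wells for full effect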

Max activity, inactive:
C[C@@H]1CN([C@@H](C)CO)S(=O)(=O)c2ccc(C#CC3(O)CCCC3)cc2O[C@@H]1CN(C)C(=O)Nc1cccc(F)c1 40.2%
CO[C@H]1CN(C)C(=O)c2cc(NS(=O)(=O)c3cn(C)cn3)ccc2OC[C@H](C)N(C)C[C@@H]1C -7.09% [at 0.5 µM]
COc1cccc(NC(=O)N[C@@H]2C=C[C@H](CC(=O)NCc3ccncn3)O[C@H]2CO)c1 11.5%
CC(C)NC(=O)N(C)C[C@H]1Oc2cc(C#Cc3cccc(F)c3)ccc2S(=O)(=O)N([C@H](C)CO)C[C@H]1C 32.6%
C[C@H](CO)N1C[C@H](C)[C@@H](CN(C)Cc2ccc(Cl)c(Cl)c2)Oc2ccc(NS(=O)(=O)c3cccs3)cc2CC1=O 37.8% [at 8 µM]
CO[C@@H]1CN(C)C(=O)c2ccc(NC(=O)NC(C)C)cc2OC[C@@H](C)N(C(=O)NC(C)C)C[C@H]1C -11.6% [at 2.1 µM]
CCCC(=O)Nc1ccc2c(c1)OC[C@H](C)N(CCc1ccccc1)C[C@@H](C)[C@H](OC)CN(C)C2=O 25.9%
O=C(Nc1ccc(Cl)cc1)N[C@@H]1CC[C@@H](CCn2cc(C3(O)CCCC3)nn2)O[C@@H]1CO 29.6%
C[C@@H]1CN([C@@H](C)CO)C(=O)c2ccccc2-c2ccccc2CO[C@H]1CN(C)CC1CC1 9.59%
CO[C@@H]1CN(C)C(=O)c2ccc(NC(=O)Nc3cccc(F)c3)cc2OC[C@@H](C)N(C(=O)C2CC2)C[C@H]1C -12.2% [at 8 µM]
C[C@@H]1CN([C@@H](C)CO)C(=O)c2cc(NC(=O)NC3CCCCC3)ccc2O[C@@H](C)CCCCO[C@@H]1CN(C)Cc1ccc(C(F)(F)F)cc1 24.6%
CC(C)CC#Cc1ccc2c(c1)O[C@H](CN(C)Cc1ccccn1)[C@@H](C)CN([C@@H](C)CO)S2(=O)=O 27.1%
CC(C)C#Cc1ccc2c(c1)O[C@H](CN(C)Cc1cccnc1)[C@@H](C)CN([C@H](C)CO)S2(=O)=O 44.6%
CCCC(=O)Nc1ccc2c(c1)C(=O)N(C)C[C@@H](OC)[C@@H](C)CN(C)[C@@H](C)CO2 -13% [at 8 µM]
C[C@@H]1CN([C@@H](C)CO)C(=O)c2cccc(NC(=O)Nc3ccc(C(F)(F)F)cc3)c2O[C@H]1CN(C)Cc1ccc2c(c1)OCO2 34.4% [at 8 µM]
C[C@H]1CN([C@@H](C)CO)C(=O)c2cccc(NC(=O)Nc3ccc(C(F)(F)F)cc3)c2O[C@@H]1CN(C)Cc1ccc2c(c1)OCO2 42%
C[C@@H]1CN([C@H](C)CO)C(=O)c2cccc(NC(=O)Nc3ccc(F)cc3)c2O[C@H]1CN(C)S(=O)(=O)c1ccc(F)cc1 -11.6% [at 7.5 µM]
Cc1ccc(S(=O)(=O)N(C)C[C@@H]2Oc3c(NC(=O)Nc4ccc(F)cc4)cccc3C(=O)N([C@H](C)CO)C[C@H]2C)cc1 -10.7% [at 1.95 µM]
C[C@@H]1CN([C@@H](C)CO)C(=O)c2cc(Br)cnc2O[C@H]1CN(C)C(=O)c1ccccc1 9.74%
Cc1noc(C)c1NC(=O)N[C@H]1CC[C@@H](CC(=O)Nc2ccc(-c3ccccc3)cc2)O[C@H]1CO 12.6%
COc1ccc(NC(=O)Nc2ccc3c(c2)C(=O)N([C@@H](C)CO)C[C@@H](C)[C@H](CN(C)Cc2ccccc2)OCCCC[C@@H](C)O3)cc1 30.9%
CCCC(=O)Nc1ccc2c(c1)C(=O)N(C)C[C@H](OC)[C@@H](C)CN(Cc1ccccc1)[C@H](C)CO2 15.3%
O=C(C[C@@H]1C=C[C@@H](NC(=O)CC2CC2)[C@H](CO)O1)NCc1ccc(-c2ccccc2)cc1 -9.84% [at 0.5 µM]
CO[C@H]1CN(C)C(=O)c2cc(NC(C)=O)ccc2OC[C@H](C)N(CCc2ccccc2)C[C@H]1C 19.8%
CCCN1C[C@H](C)[C@H](OC)CN(C)C(=O)c2cc(NC(=O)c3cccc(F)c3)ccc2OC[C@@H]1C -11.7% [at 1.95 µM]
C=CCOC(=O)[C@H]1[C@@H]2C(=O)O[C@@H](c3ccccc3)[C@@H](c3ccccc3)N2[C@@H](c2ccc(OCCOC(=O)[C@@H]3C[C@@H]4C(=O)N[C@@H](CC(C)C)C(=O)N4[C@@H]3c3cccc(OCCO)c3)cc2)[C@]12C(=O)Nc1ccccc12 24.6%
COc1ccc(-c2ccc([C@H]3[C@@H](C#N)N(C(=O)C4CC4)[C@H]3CO)cc2)cc1 32.9%
C[C@@H]1CN([C@H](C)CO)C(=O)Cc2cc(NC(=O)c3ccncc3)ccc2O[C@@H]1CN(C)Cc1ccc(-c2ccccc2)cc1 47.8% [at 35 µM]
CO[C@H]1CN(C)C(=O)c2ccc(NS(C)(=O)=O)cc2OC[C@@H](C)N(Cc2ccccn2)C[C@H]1C -14.3% [at 8 µM]
COCC(=O)Nc1ccc2c(c1)OC[C@@H](C)N(C(=O)c1ccccc1F)C[C@H](C)[C@H](OC)CN(C)C2=O 7.88%
C[C@@H]1CN([C@H](C)CO)S(=O)(=O)c2ccc(C#CCN(C)C)cc2O[C@H]1CN(C)C(=O)c1ccccc1F 18%
CCCN1C[C@@H](C)[C@@H](OC)CN(C)C(=O)c2cc(NC(=O)c3cccc(F)c3)ccc2OC[C@@H]1C -11.8%
CCCN1C[C@H](C)[C@@H](OC)CN(C)C(=O)c2ccc(NC(=O)CC)cc2OC[C@H]1C 5.45% [at 1.95 µM]
COCC(=O)N1C[C@H](C)[C@@H](OC)CN(C)C(=O)c2cc(NC(=O)NC(C)C)ccc2OC[C@@H]1C 23.4%
C[C@H](CO)N1C[C@H](C)[C@H](CN(C)S(=O)(=O)c2cccc(F)c2)Oc2ncc(C#CCN(C)C)cc2C1=O 8.03%
O=C(C[C@H]1C[C@@H]2c3cc(NC(=O)C4CCC4)ccc3O[C@@H]2[C@@H](CO)O1)NCc1ccc(Cl)cc1 -16.5% [at 0.5 µM]
C[C@@H]1CN([C@@H](C)CO)C(=O)c2cccc(NC(=O)c3ccncc3)c2O[C@H]1CN(C)Cc1ccc(-c2ccccc2)cc1 13.2% [at 8 µM]
Cc1cc(C(=O)Nc2cccc3c2O[C@H](CN(C)Cc2ccc(Oc4ccccc4)cc2)[C@@H](C)CN([C@H](C)CO)C3=O)n(C)n1 41%
C[C@@H]1CN([C@H](C)CO)C(=O)c2cccc(NC(=O)c3ccncc3)c2O[C@H]1CN(C)Cc1ccc(-c2ccccc2)cc1 36.1% [at 8 µM]
C[C@H]1CN([C@@H](C)CO)C(=O)c2cccc(NS(C)(=O)=O)c2O[C@@H]1CN(C)Cc1ccccc1 -11.4% [at 0.5 µM]
C[C@@H]1CN([C@H](C)CO)C(=O)c2cccc(NC(=O)c3ccncc3)c2O[C@H]1CN(C)Cc1ccc(Cl)c(Cl)c1 16.6%
C[C@@H]1CN([C@@H](C)CO)C(=O)Cc2cc(NC(=O)c3ccncc3)ccc2O[C@H]1CN(C)Cc1ccc(-c2ccccc2)cc1 25.3% [at 8 µM]
CO[C@H]1CN(C)C(=O)c2cc(NC(=O)Nc3cccc(F)c3)ccc2OC[C@@H](C)N(C)C[C@@H]1C -17.5%
CO[C@@H]1CN(C)C(=O)c2cc(NS(=O)(=O)c3ccccc3C)ccc2OC[C@@H](C)N(C)C[C@H]1C -6.93% [at 1.95 µM]
CCC(=O)N[C@H]1CC[C@H](CC(=O)NCCN2CCCCC2)O[C@@H]1CO 25.2%
Cc1ccccc1-c1ccc2c(c1)O[C@H](CN(C)Cc1ccncc1)[C@H](C)CN([C@@H](C)CO)S2(=O)=O 25.3%
O=C(C[C@H]1CC[C@H]2[C@@H](COC[C@H](O)CN2S(=O)(=O)c2ccccc2)O1)NCc1ccc(-c2ccccc2)cc1 41.2%
O=C(C[C@@H]1CC[C@@H]2[C@H](COC[C@@H](O)CN2S(=O)(=O)c2ccccc2)O1)NCc1ccc(-c2ccccc2)cc1 25.5%
CC(C)CC#Cc1ccc2c(c1)O[C@@H](CN(C)Cc1cccnc1)[C@H](C)CN([C@H](C)CO)S2(=O)=O 41.5% [at 8 µM]
CC(C)CC#Cc1ccc2c(c1)O[C@H](CN(C)Cc1ccccc1F)[C@H](C)CN([C@@H](C)CO)S2(=O)=O 23.7% [at 8 µM]
CO[C@@H]1CN(C)C(=O)c2ccc(NC(=O)c3ccccn3)cc2OC[C@@H](C)N(C(=O)C2CCC2)C[C@H]1C -10.9% [at 23.5 µM]
CC(C)C(=O)Nc1ccc2c(c1)C(=O)N(C)[C@H]1CC[C@@H](CC(=O)NCc3ccccc3F)O[C@H]1CO2 -11.1% [at 1.95 µM]
C[C@@H]1CN([C@@H](C)CO)S(=O)(=O)c2ccc(C#CC3CCCC3)cc2O[C@H]1CN(C)Cc1cccnc1 15.4%
O=C(N[C@@H]1C=C[C@@H](CC(=O)N2CCc3ccccc3C2)O[C@@H]1CO)C1CC1 15.1%
CC(C)CC#Cc1ccc2c(c1)O[C@H](CN(C)Cc1ccc3c(c1)OCO3)[C@H](C)CN([C@@H](C)CO)S2(=O)=O 27.5%
O=C(C[C@H]1C[C@@H]2c3cc(NC(=O)Nc4ccc(C(F)(F)F)cc4)ccc3O[C@@H]2[C@H](CO)O1)NCc1ccc(Cl)cc1 21.4%
CCCC(=O)Nc1ccc2c(c1)OC[C@H](C)N(CCc1ccccc1)C[C@H](C)[C@@H](OC)CN(C)C2=O 22%
